This is an account of results in PubChem BioAssay (NCI).

The nature of the assay: NCI Yeast Anticancer Drug Screen. Data for the rad50EPP+ strain (AID 151).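 Note: 0% = growth of vehicle-treated control cultures.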 As to conditions: S. cerevisiae rad50 mutant strain, stronger effect = higher value. The protocol: Growth inhibition of yeast strains with defined genetic alterations is measured as a screen for potential anti-cancer activity. Selected strains with alterations in DNA damage repair or cell cycle control were exposed to compounds and growth inhibition was measured relative to vehicle treated controls. The strain used in this assay is rad50EPP+

Molecules are shown by their SMILES. About 79,000 compounds went through this panel and 15% of them were active in at least one assay; those are over-represented in the sample as a whole. Values without a mark were called inactive. Activity calls are given as the source filed them. Cut-off read from the data, not from the text of the source: active = growth inhibition above about 70%; inactive = the rest.

In the case of `O=c1[nH]c2c([N+](=O)[O-])cccc2c2ccccc12`, the growth inhibition reads like this: (at 1.2 µM) 5%; (at 3.7 µM) 12%; (at 11.0 µM) 26%; (at 33.0 µM) 52%; (at 100.0 µM) 76% (active).

For `c1ccc([P+](CCN2Cc3ccccc3C2)(c2ccccc2)c2ccccc2)cc1`, the growth inhibition is -21% (at 1.2 µM); -15% (at 3.7 µM); -10% (at 11.0 µM); -8% (at 33.0 µM); 6% (at 100.0 µM).

Consider `CN(C)CCCn1c2c3ccccc3ccc2c2oc(=O)c3ccccc3c21`, for which the growth inhibition (at 1.2 µM) is 13%; the growth inhibition (at 3.7 µM) is 58%; the growth inhibition (at 11.0 µM) was 95% (active); the growth inhibition (at 33.0 µM) is 98% (active); the growth inhibition (at 100.0 µM) was 98% (active).

For `CC1CCC(C2=CSC3CCCCC3N2)CC1` (stereo not given), the growth inhibition is 1% (at 1.2 µM); -14% (at 3.7 µM); -8% (at 11.0 µM); 14% (at 33.0 µM); 71% (active) (at 100.0 µM).

As to `CCC(OC(C)=O)C1CC(C(C)C)CCC1C` (stereo not given), the growth inhibition runs as follows: (at 1.2 µM) 0%; (at 3.7 µM) 0%; (at 11.0 µM) 15%; (at 33.0 µM) 46%; (at 100.0 µM) 96% (active).

Take `O=C1c2cccc3cccc(c23)C(=O)N1O`: the growth inhibition by setting is: (at 1.2 µM) -3%; (at 3.7 µM) -2%; (at 11.0 µM) -1%; (at 33.0 µM) 28%; (at 100.0 µM) 89% (active).

Regarding `CSC(=S)N/N=C/c1ccccc1`, the growth inhibition is, setting by setting: (at 1.2 µM) -1%; (at 3.7 µM) 2%; (at 11.0 µM) 16%; (at 33.0 µM) 60%; (at 100.0 µM) 75% (active).

For `O=S(=O)(c1ccccc1)N1CN2CN(C1)CN(S(=O)(=O)c1ccccc1)C2`, the growth inhibition is -18% (at 1.2 µM); -15% (at 3.7 µM); -15% (at 11.0 µM); -12% (at 33.0 µM); -10% (at 100.0 µM).
